# TSHR antagonist: Antagonists of the Thyroid Stimulating Hormone Receptor: HTS campaign. Thyrotropin receptor (Homo sapiens), P16473. TSHR-expressing cells, TSH-stimulated cAMP HTRF, 2 h; stronger effect = lower value. activity change, negative = inhibition, % at 11.5 µM. 330,000 compounds, 0.2% hits. AID 504810, 2011;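 active means activity change below a set negative limit, meaning inhibition stronger than a set level, cut at about -70% in these data; inconclusive means activity change between two set negative limits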; further: on the % scale 0 is the no-effect control and ±100 the full control effect
#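 Antagonism was scored as loss of TSH-driven cAMP in TSHR cells, stimulated with 4nM TSH (EC80) for 2 hours at 37 deg C and detected by homogeneous HTRF competition immunoassay.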
# BRCA1 expr up: qHTS Assay to Identify Small Molecule Activators of BRCA1 Expression. AID 624202, 2012. MCF7-BRCA1-FFLuc reporter, luminescence, 48 h; response scale: scaled: vehicle 0%, 10 µM genistein 100%. 380,000 compounds, 1.1% hits. Potency, µM (doses to about 46.1 µM), inactives show top-dose activation, actives largely listed as activators; further: potency means the concentration at half of the fitted maximal effect; nearly all actives have a fitted effect of over 80% in size
#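 Luminescence from a BRCA1-driven firefly luciferase in MCF7 cells was read after 48 h compound exposure at 37 C. Data normalized against DMSO and a 10microM genistein activation control, then curve-fitted across the titration.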
# p53 reactivation: qHTS assay for re-activators of p53 using a Luc reporter | H1299 p53-A138V BP100-luciferase reporter, luminescence, 24 h | Potency, µM (series often up to 92.2 µM), inactives show at the top dose activity change, positive = activation, hits mostly activators | 320,000 compounds, 0.063% hits; further: potency means the concentration at half of the fitted maximal effect; % of control where 0% means no effect; nearly all actives have a fitted effect of over 45% in size
#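 H1299 (p53-null), stable ts p53-A138V + BP100-Luc; 1000 cells/well, Opti-MEM/10% FBS; cpd 4 pt, 1:5; 24 h, 37 deg C, 5% CO2; detection reagent 10 min RT; luminescence.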
# TCR activator: Activators of T cell receptors: qHTS campaign | 330,000 tested, under 10 active | AID 504894, 2011 | primary human leukocytes, anti-CD3, IL-2 HTRF, 48 h | Potency, µM (titrated, usually from 9.22 µM), without a hit: at the highest dose activation of IL-2 secretion, actives largely listed as activators; further: % of control where 0% means no effect
#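 Readout: HTRF IL-2, Eu-cryptate/d2 antibody pair, 320nm excitation, 665nm emission. Stimulus: a-CD3 beads, no co-stimulation. Cells: primary human leukocytes. Exposure: 48 hr with compound.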
# GLS inh: qHTS for Inhibitors of Glutaminase (GLS); Glutaminase kidney isoform, mitochondrial (Homo sapiens), O94925; GLS enzymatic activity, qHTS titration; Potency, µM (series often up to 45.5 µM), for inactives: top-dose activity change, negative = inhibition, most hits filed as inhibitors; 410,000 compounds, 0.21% hits; further: potency means the concentration at half of the fitted maximal effect; on the % scale 0 is the no-effect control and ±100 the full control effect
# Target sequence (O94925 whole entry, looked up, canonical isoform): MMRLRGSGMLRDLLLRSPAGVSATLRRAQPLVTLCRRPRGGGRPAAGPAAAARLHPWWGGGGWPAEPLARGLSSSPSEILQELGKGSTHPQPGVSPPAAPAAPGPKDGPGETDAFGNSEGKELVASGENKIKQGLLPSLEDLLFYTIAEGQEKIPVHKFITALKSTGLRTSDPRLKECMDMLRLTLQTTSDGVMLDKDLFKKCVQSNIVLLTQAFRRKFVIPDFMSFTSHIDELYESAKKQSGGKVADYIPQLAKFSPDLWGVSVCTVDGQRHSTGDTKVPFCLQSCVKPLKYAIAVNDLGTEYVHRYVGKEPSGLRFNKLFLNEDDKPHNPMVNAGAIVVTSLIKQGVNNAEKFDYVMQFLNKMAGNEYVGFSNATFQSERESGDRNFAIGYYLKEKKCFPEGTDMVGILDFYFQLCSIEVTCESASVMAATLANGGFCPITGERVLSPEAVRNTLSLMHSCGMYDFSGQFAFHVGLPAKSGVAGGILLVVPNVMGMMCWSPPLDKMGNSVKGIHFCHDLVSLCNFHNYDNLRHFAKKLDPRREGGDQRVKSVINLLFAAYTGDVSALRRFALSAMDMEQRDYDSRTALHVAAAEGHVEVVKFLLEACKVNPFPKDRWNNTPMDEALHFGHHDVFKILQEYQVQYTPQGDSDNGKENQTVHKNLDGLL
#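 Human kidney-isoform GLS in 45 mM KH2PO4 pH 8.2, 0.02% Tween-20, with compound, started with 1mM L-Glutamine (added stock). Glutamate oxidase/HRP/Amplex red coupled fluorescence read at start and after 30 min at RT.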
# N370S GC: qHTS Assay for Inhibitors and Activators of N370S glucocerebrosidase as a Potential Chaperone Treatment of Gaucher Disease | Lysosomal acid glucosylceramidase (Homo sapiens), P04062 | N370S GC spleen homogenate, 4MU-glucoside fluorescence | Potency, µM (top dose mostly 59.4 µM), inactives show at the highest dose activity change, negative = inhibition, hits mostly inhibitors | 330,000 compounds, 0.092% hits;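 further: potency means the concentration at half of the fitted maximal effect; 0% = full enzyme activity and -100% = no enzyme basal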
# Numbers without * were called inactive; ? = inconclusive; nt = no result given; [ ] = dose if it differs, or a comment. The list is not random: actives were taken first. Their share in the collection is about 1.4%. Unless noted, the call rests on the fitted dose curve; in most records, active means well fitted curve in the direction sought with a large enough effect; inconclusive means small, poorly fitted or top-dose-only effect, or another doubt; inactive means no such curve, though single readings can be large; an effect the other way counts as inactive or inconclusive.
SMILES,TSHR antagonist,BRCA1 expr up,p53 reactivation,TCR activator,GLS inh,N370S GC
Cc1cc(-n2c(=O)[nH]c(=O)n(C)c2=O)ccc1Oc1ccc(S(=O)(=O)C(F)(F)F)cc1,nt,nt,nt,nt,1%,nt
C=CCOC(=O)C1=C(C)N=c2s/c(=C3\C(=O)N(CC(=O)O)c4ccccc43)c(=O)n2C1c1ccc(OC)cc1 (stereo not drawn),-2,-7%,6%,3%,22µM*,-17%
Cn1c(CCNC(=O)c2ccco2)nc2cc(NC(=O)c3ccccc3)ccc21,22,?,4%,2%,-5%,?
O=C(/C=C/c1ccc(-c2ccc(F)cc2)o1)N1CCCC1,-1,4µM*,24%,4%,0%,2%
O=C(CSc1ncccc1C(=O)O)c1cccc(C(F)(F)F)c1,7,16µM*,-3%,-4%,-4%,7%
N/C(Cc1cccs1)=N\OC(=O)COc1ccccc1Cl,-10,13µM*,?,-13%,-4%,-20%
CCC(Cc1c(I)cc(I)c(O)c1I)C(=O)O (stereo not drawn),nt,nt,nt,nt,-25%,nt
CCN(/C(N)=N/c1nc(C)cc(C)n1)c1ccccc1,-16,-23%,nt,3%,15%,-23%
COc1cccc(-c2ccnc3c(-c4ccc(F)cc4)c(C)nn23)c1,nt,0%,nt,nt,-3%,nt
COc1cc(/C=C/c2ccc3cccc(O)c3n2)ccc1O,8,11µM*,?,6%,3%,-12%
CCC(O)OC(O)CC (stereo not drawn),nt,nt,nt,nt,nt,4%
CC(C)Oc1ccc(CNS(=O)(=O)c2ccc3c(c2)C(C)(C)C(=O)N3C)cc1,nt,17%,nt,nt,3%,nt
Cc1ccc(-c2cc(N)n(-c3ccc(C)cc3)n2)cc1,-7,10µM*,?,0%,8%,3%
C#C[C@]1(OC(C)=O)CCC2C3CCC4=CC(=O)CC[C@@H]4C3CC[C@@]21C (stereo partly drawn),-88*,0%,9%,-4%,1%,-2%
Cc1cc(C)nc(NC(=O)Nc2ccc3c(c2)OCO3)c1,11,?,28%,-5%,5%,?
Cc1ccc(NC(=S)NC(=O)c2cccs2)cc1F,4,3.5µM*,?,-4%[46.1 µM],4%,nt
Cc1ccccc1C(=O)N/N=C/c1cccc2ccccc12,-5,13µM*,14%,-4%,-10%,-4%
Cc1cc(/C=C2/C(=N)N3C(=NC2=O)SN=C3S(C)(=O)=O)c(C)n1-c1ccc(F)cc1,-20,7.9µM*,17%,5%,12%,-7%
COC(C(=O)C(O)C(C)O)C1Cc2cc3cc(OC4CC(OC5CC(O)C(O)C(C)O5)C(O)C(C)O4)c(C)c(O)c3c(O)c2C(=O)C1OC1CC(OC2CC(OC3CC(C)(O)C(O)C(C)O3)C(O)C(C)O2)C(O)C(C)O1 (stereo not drawn),nt,-59%,nt,nt,nt,nt
CC(=O)c1ccc(OCc2cc(C(=O)N(C)Cc3cc(C)no3)no2)cc1,-5,66%,7%,-7%,-2%,3%
CCCCCCCCCCCCCC(=O)Nc1ccc(/C=C/c2ccnc3ccccc23)cc1,nt,2%,nt,nt,nt,nt
COc1ccc(-c2sc(N)nc2-c2ccccc2)cc1,nt,3%,nt,nt,nt,nt
COc1ccc(/C=C/C(=O)c2c(O)c(OC)c3occc3c2OC)cc1OC,nt,-2%,nt,nt,nt,nt
CCOc1ccc(-c2nc3c(C#N)c[nH]n3c2NC2CCCCC2)cc1,nt,nt,nt,nt,13µM*,nt
Cc1ccc2nc(SCC(=O)Nc3ccc4c(c3)OCCO4)[nH]c2c1,6,66%,5%,4%,2%,11%
SMILES,TSHR antagonist,BRCA1 expr up,p53 reactivation,TCR activator,GLS inh,N370S GC
O=C(Cn1nnc2ccccc21)Nc1ccc([N+](=O)[O-])cc1,12,11%,0%,-5%,11%,-6%
Cc1ccc(N(C)C)cc1,nt,nt,nt,nt,nt,10%
CNc1cc(CSc2ccc(Cl)cc2)nc(C)n1,4,5µM*,?,-8%,0%,-2%
Fc1cccc(CSc2ccc(-c3cccs3)nn2)c1,nt,nt,nt,nt,-3%,nt
CCOC(=O)c1c(Nc2ccc(C)c(C)c2)nnc(-c2ccccc2)c1-c1ccccc1,nt,-33%,nt,nt,-6%,nt
CCSc1ncc(Cl)c(C(=O)Nc2sc3c(c2C(=O)OC)CCCC3)n1,nt,-12%,nt,nt,nt,nt
Cc1cc(NC(=O)COC(=O)c2ccccc2OCCOc2ccccc2)ccc1Br,nt,29%,nt,nt,nt,nt
O=C(C1CCC(C(=O)N2CCc3ccccc32)CC1)N1CCc2ccccc21 (stereo not drawn),-7,2%,11%,-22%,5%,3%
Cc1ccc(C(=O)N/N=C2\CCc3ccccc32)c(C)c1,8,?,nt,6%[46.1 µM],7%,0%
O=C(Cn1cnc2ccccc2c1=O)Nc1ccc2c(c1)OCCO2,3,3.2µM*,?,-1%,-11%,-5%
CCOC(=O)c1ccc(CNc2ncnc3nc[nH]c23)cc1,nt,-1%,nt,nt,nt,nt
O=C(/C=C/c1cccs1)N1CCN(c2ccc(O)cc2)CC1,-3,-19%,-1%,-20%,7.1µM*,7%
Cc1ccc(NC(=O)Nc2ccc3c(c2)nnn3C)cc1C,7,2.8µM*,16%,-4%,-19%,0%
COc1cc(/C=N/n2c(-c3ccccc3)n[nH]c2=S)ccc1O,3,-5%,-2%,-2%,-27%,14µM*
COc1cc(NC(=O)CCCOc2cc(=O)n(C)c3ccccc23)cc(OC)c1OC,nt,nt,nt,nt,4%,nt
CCOC(=O)c1ccc(NC(=S)Nc2ccccc2)cc1,13,72%,11%,10%[46.1 µM],4%,2%
O=C(COc1ccccc1C(=O)Nc1ccccc1)NC1CCCCC1,nt,0%,nt,nt,nt,nt
Fc1ccc(CSc2nnc(-c3cccs3)o2)cc1,-38,?,15%,0%,7%,10%
O=c1c(O)cccc2cc(O)c(O)c(O)c12,-6,-56%,-2%,13%,1.6µM*,-4%
O=C1NCCN1CCN1CCC(c2cn(-c3ccc(F)cc3)c3ccc(Cl)cc23)CC1,nt,nt,nt,nt,13%,nt
O=C(C[n+]1ccccc1Br)c1ccc(I)cc1,nt,10%,nt,nt,nt,nt

# Bioassay records deposited in PubChem BioAssay by National Center for Advancing Translational Sciences (NCATS).
